Screens: PubChem, The Scripps Research Institute Molecular Screening Center
hgDAF-12 ag – hgDAF-12 agonism, primary luciferase screen | 370,000 compounds, 1.8% hits | activation, % at 6.8 µM | HEK293 GAL4-hgDAF12 UAS-luciferase reporter, agonist luminescence; normalized to butyrate control | AID 687014;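 active means activation above a cutoff set at the mean of all screened compounds plus 3 SD, cut at about 10% in these data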
hcDAF12 agonist – activates DAF-12 receptor from parasite H. contortus. HEK293 hcDAF-12 lit1-tk-luc reporter, luminescence; 0% DMSO, 100% Δ7-dafachronic acid. activation, % at 6.8 µM. 370,000 compounds, 1.4% hits. AID 652067;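 active means activation above the mean of all tested compounds plus 3 SD, cut at about 5.5% in these data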
DAX1 inh-1 – inhibits human nuclear receptor DAX1 | HEK293 Gal4-DAX1 luciferase reporter, luminescence | P51843 | 340,000 compounds, 0.99% hits | inhibition, % at 6.75 µM;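 active means inhibition above the mean over all tested compounds plus 3 SD, cut at about 4.2% in these data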;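 further: inhibition shows as a rise in luminescence from relieved DAX1 repression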
Target sequence (P51843 207-470 limits assumed): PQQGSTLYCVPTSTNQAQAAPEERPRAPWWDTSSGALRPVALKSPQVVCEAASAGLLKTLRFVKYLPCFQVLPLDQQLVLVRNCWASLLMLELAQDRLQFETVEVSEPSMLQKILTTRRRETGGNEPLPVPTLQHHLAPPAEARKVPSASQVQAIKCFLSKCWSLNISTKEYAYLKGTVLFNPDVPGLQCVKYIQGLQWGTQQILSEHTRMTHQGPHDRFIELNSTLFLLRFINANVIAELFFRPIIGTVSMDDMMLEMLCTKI
ssDAF-12 act – S. stercoralis DAF-12 activation, primary screen; activation, % at 6.8 µM; AID 652126; HEK293 ssDAF-12/GRIP1 lit1-tk-luc reporter, luminescence; % of 3 µM dafachronic acid response; 370,000 compounds, 1% hits;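 active means activation above the mean over all tested compounds plus 3 SD, cut at about 0.9% in these data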
DAX1 inh-2 – blocks DAX1 repression of SF-1 activated StAR promoter; HEK293T StAR-luciferase reporter, SF-1/DAX-1 repression relief; 370,000 compounds, 1.1% hits; inhibition, % at 6.8 µM;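 active means inhibition above the mean over all tested compounds plus 3 SD, cut at about 3.6% in these data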;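 further: higher inhibition means more luminescence from relief of DAX-1 repression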
LXRb hcDAF ctr – counter-screen for hcDAF-12 agonists: agonists of human LXR-beta; HEK293 Gal4-LXR tk-luc reporter, luminescence, 24 h; normalized: DMSO 0%, positive control 100%; 3,400 tested, under 10 active; shares compounds with hcDAF12 agonist; activation, % at 6.8 µM;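 active means mean percent activation of the reporter above a cutoff set as the average over tested compounds plus their standard deviation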
Target sequence (P55055 whole entry, looked up, the tested form may be a part): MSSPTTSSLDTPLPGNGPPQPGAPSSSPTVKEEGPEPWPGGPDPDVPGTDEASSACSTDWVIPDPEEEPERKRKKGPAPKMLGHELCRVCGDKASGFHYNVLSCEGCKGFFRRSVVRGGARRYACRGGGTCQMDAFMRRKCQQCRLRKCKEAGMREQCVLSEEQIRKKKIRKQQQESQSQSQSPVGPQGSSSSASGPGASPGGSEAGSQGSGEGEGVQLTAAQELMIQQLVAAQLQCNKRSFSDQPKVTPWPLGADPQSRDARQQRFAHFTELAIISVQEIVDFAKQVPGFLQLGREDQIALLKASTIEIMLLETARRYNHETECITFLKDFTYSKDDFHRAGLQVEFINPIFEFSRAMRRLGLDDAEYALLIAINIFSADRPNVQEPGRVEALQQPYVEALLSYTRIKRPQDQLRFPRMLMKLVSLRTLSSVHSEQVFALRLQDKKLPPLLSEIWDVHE
hcDAF12 conf – confirmation of H. contortus DAF-12 agonists | AID 743032 | 3,400 compounds, 61% hits | activation, % at 6.8 µM | shares compounds with hcDAF12 agonist | HEK293 hcDAF-12 lit1-tk-luc reporter, luminescence; % of Δ7-dafachronic acid response;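 active means mean activation across triplicate tests above the threshold derived from the earlier primary screen, cut at about 5.5% in these data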
Numbers stand for hits. Only some compounds are listed: those with a hit (about 4.1% of all), similar ones and a draw of the others.

How did Cc1ccccc1CC(=O)N1CCC(n2nnc3ncccc32)CC1 do in these assays?
hgDAF-12 ag: inactive; hcDAF12 agonist: inactive; ssDAF-12 act: inactive; DAX1 inh-2: inactive

How did Cc1cc(C)cc(C(=O)Oc2cc(C)[nH]c(=O)c2[N+](=O)[O-])c1 do in these assays?
hgDAF-12 ag: inactive; hcDAF12 agonist: 8.5; DAX1 inh-1: inactive; ssDAF-12 act: inactive; DAX1 inh-2: inactive; LXRb hcDAF ctr: inactive; hcDAF12 conf: inactive

How did COc1ccc(CC(=O)O/N=C(\N)c2ccc(C)cc2)cc1 do in these assays?
hgDAF-12 ag: inactive; hcDAF12 agonist: 7.7; DAX1 inh-1: inactive; ssDAF-12 act: 1.6; DAX1 inh-2: inactive; LXRb hcDAF ctr: inactive; hcDAF12 conf: 8.5

What do the screens show for `COc1ccc(Nc2nc(-c3c[nH]c4ccccc34)cs2)cc1`?
hgDAF-12 ag: inactive; hcDAF12 agonist: 11; DAX1 inh-1: inactive; ssDAF-12 act: inactive; DAX1 inh-2: inactive; LXRb hcDAF ctr: inactive; hcDAF12 conf: inactive

Results for Oc1[nH]c2ccccc2c1C1=NCCCC1 ?
hgDAF-12 ag: inactive; hcDAF12 agonist: inactive; DAX1 inh-1: inactive; ssDAF-12 act: inactive; DAX1 inh-2: inactive

What do the screens show for `O=C(c1ccc(Cl)cc1)N1CCCCC(Sc2nnc(-c3ccc4c(c3)OCO4)o2)C1=O` (stereo unspecified)?
hgDAF-12 ag: 10; hcDAF12 agonist: 6.9; DAX1 inh-1: inactive; ssDAF-12 act: inactive; DAX1 inh-2: 4.2; LXRb hcDAF ctr: inactive; hcDAF12 conf: inactive

What do the screens show for `Cc1cc(C)n2cc(CSc3nnc(N)s3)nc2n1`?
hgDAF-12 ag: inactive; hcDAF12 agonist: inactive; DAX1 inh-1: inactive; ssDAF-12 act: inactive; DAX1 inh-2: inactive

How did Cc1cc(C(=O)COC(=O)c2ccco2)c(C)n1Cc1ccco1 do in these assays?
hgDAF-12 ag: inactive; hcDAF12 agonist: inactive; DAX1 inh-1: inactive; ssDAF-12 act: inactive; DAX1 inh-2: inactive

Results for Cc1ccc2nc(NC(=O)COC(=O)c3ccncc3)sc2c1 ?
hgDAF-12 ag: inactive; hcDAF12 agonist: inactive; DAX1 inh-1: inactive; ssDAF-12 act: inactive; DAX1 inh-2: inactive

How did CCOC(=O)CNC(=O)C1Cc2ccccc2CN1S(=O)(=O)c1cccs1 (stereo unspecified) do in these assays?
hgDAF-12 ag: inactive; hcDAF12 agonist: inactive; DAX1 inh-1: inactive; ssDAF-12 act: inactive; DAX1 inh-2: inactive

What do the screens show for `Nc1nc(C23CC4CCC(CC(C4)C2)C3)cs1`?
hgDAF-12 ag: inactive; hcDAF12 agonist: inactive; DAX1 inh-1: inactive; ssDAF-12 act: inactive; DAX1 inh-2: inactive

Results for COC(=O)c1c(NC(=O)Cc2ccccc2)sc2c1CCN(C(C)C)C2 ?
hgDAF-12 ag: inactive; hcDAF12 agonist: inactive; DAX1 inh-1: inactive; ssDAF-12 act: inactive; DAX1 inh-2: inactive

Results for O=C(Nc1ccccc1)Nc1cccc2nsnc12 ?
hgDAF-12 ag: inactive; hcDAF12 agonist: 8.9; DAX1 inh-1: inactive; ssDAF-12 act: 2.3; DAX1 inh-2: inactive; LXRb hcDAF ctr: inactive; hcDAF12 conf: 12.2

How did Cc1cc(O)cc(O[C@H]2OC(CO)[C@H](O)[C@@H](O)[C@H]2O)c1 (stereo partly specified) do in these assays?
hgDAF-12 ag: inactive; hcDAF12 agonist: inactive; DAX1 inh-1: inactive; ssDAF-12 act: inactive; DAX1 inh-2: inactive

Results for COc1ccc(/C=C2\C(=O)NC(=S)N2C(=O)c2ccc(C)cc2)cc1 ?
hgDAF-12 ag: inactive; hcDAF12 agonist: 7.4; DAX1 inh-1: inactive; ssDAF-12 act: inactive; DAX1 inh-2: inactive; LXRb hcDAF ctr: inactive; hcDAF12 conf: inactive

Results for O=C(NCc1ccccc1Cl)c1csc(COCCO)n1 ?
hgDAF-12 ag: inactive; hcDAF12 agonist: inactive; ssDAF-12 act: inactive; DAX1 inh-2: inactive

Results for N/C(=N\OC(=O)c1ccccc1Cl)c1ccccn1 ?
hgDAF-12 ag: inactive; hcDAF12 agonist: 7.0; DAX1 inh-1: inactive; ssDAF-12 act: inactive; DAX1 inh-2: inactive; LXRb hcDAF ctr: inactive; hcDAF12 conf: 11.1

What do the screens show for `CSc1nsc(NN)n1`?
hgDAF-12 ag: 10.6; hcDAF12 agonist: 7.7; DAX1 inh-1: inactive; ssDAF-12 act: inactive; DAX1 inh-2: inactive; LXRb hcDAF ctr: inactive; hcDAF12 conf: inactive

How did Cc1ccc(-n2nc3ccc(N)cc3n2)cc1 do in these assays?
hgDAF-12 ag: inactive; hcDAF12 agonist: 13; DAX1 inh-1: inactive; ssDAF-12 act: 0.9; DAX1 inh-2: 3.7; LXRb hcDAF ctr: inactive; hcDAF12 conf: 6.7

Results for COc1ccc(Cl)cc1/C=C/c1ccc2cccc(O)c2n1 ?
hgDAF-12 ag: inactive; hcDAF12 agonist: 7.7; DAX1 inh-1: inactive; ssDAF-12 act: inactive; DAX1 inh-2: inactive; LXRb hcDAF ctr: inactive; hcDAF12 conf: inactive

What do the screens show for `Cc1ccc(Oc2ccc(OCC(=O)NC3CCS(=O)(=O)C3)cc2)cc1` (stereo unspecified)?
hgDAF-12 ag: inactive; hcDAF12 agonist: inactive; DAX1 inh-1: inactive; ssDAF-12 act: inactive; DAX1 inh-2: inactive

How did CC(C)CNC(=O)C(=O)NCCCN1CCOCC1 do in these assays?
hgDAF-12 ag: inactive; hcDAF12 agonist: inactive; DAX1 inh-1: inactive; ssDAF-12 act: inactive; DAX1 inh-2: inactive

Results for COc1ccc2[nH]c3c(C)c4ccncc4c(C)c3c2c1 ?
hgDAF-12 ag: inactive; hcDAF12 agonist: 7.3; DAX1 inh-1: inactive; ssDAF-12 act: 2.0; DAX1 inh-2: inactive; LXRb hcDAF ctr: inactive; hcDAF12 conf: inactive

How did O=C(CSC1=NS(=O)(=O)c2cc(Cl)ccc2N1)NCc1ccccc1 do in these assays?
hgDAF-12 ag: inactive; hcDAF12 agonist: 7.0; DAX1 inh-1: inactive; ssDAF-12 act: inactive; DAX1 inh-2: inactive; LXRb hcDAF ctr: inactive; hcDAF12 conf: inactive

Results for Cc1ccc(-c2csc(NC(=O)C3=COCCO3)n2)cc1 ?
hgDAF-12 ag: inactive; hcDAF12 agonist: inactive; DAX1 inh-1: inactive; ssDAF-12 act: inactive; DAX1 inh-2: inactive

Results for C[C@H](NC(=O)[C@H](Cc1ccccc1)NC(=O)c1cc2cc(Cl)ccc2n1C)C(=O)O ?
hgDAF-12 ag: inactive; hcDAF12 agonist: 6.8; DAX1 inh-1: inactive; ssDAF-12 act: inactive; DAX1 inh-2: inactive; LXRb hcDAF ctr: inactive; hcDAF12 conf: inactive

What do the screens show for `N/C(=N\OC(=O)c1ccc(Cl)cc1[N+](=O)[O-])c1cccnc1`?
hgDAF-12 ag: inactive; hcDAF12 agonist: 7.0; DAX1 inh-1: inactive; ssDAF-12 act: inactive; DAX1 inh-2: inactive; LXRb hcDAF ctr: inactive; hcDAF12 conf: 6.4

How did C[C@H]1CN([C@@H](C)CO)S(=O)(=O)c2ccc(Br)cc2O[C@H]1CN(C)C(=O)CCN1CCCCC1 do in these assays?
hgDAF-12 ag: inactive; hcDAF12 agonist: inactive; DAX1 inh-1: inactive; ssDAF-12 act: inactive; DAX1 inh-2: inactive
